Sampled rows, rich in hits. Any-hit rate of the full collection: about 5.8%.
MCF10A rerep – induces DNA re-replication in MCF 10a normal breast cells. AID 624296. Potency, µM (doses to about 46.1 µM), inactives show at the highest dose activity, positive = re-replication, hits mostly activators. hit rate 2.9% among 350,000. MCF 10A DNA re-replication, Hoechst nuclear intensity, 48 h; note: % of control where 0% means no effect; nearly all actives have a fitted effect of over 50% in size
SW480 rerep – DNA re-replication induction in SW480 cells; hit rate 1.8% among 340,000; Potency, µM (top dose mostly 46.1 µM), without a hit: top-dose re-replication activation, actives largely listed as activators; SW480 DNA re-replication, Hoechst DNA content imaging, 48 h; note: % of control where 0% means no effect; nearly all actives have a fitted effect of over 55% in size
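250 cells/well; 23 nL cpd via pin tool; 48 hr, 37 C, 5% CO2; Hoechst 40 min; imager read of total nuclear intensity, ex 405/em 500-530 nm.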
KB-3-1 cytotox – kills parental KB-3-1 adenocarcinoma cells; AID 1347075; KB-3-1 viability, CellTiter-Glo ATP luminescence, 72 h; Potency, µM (doses to about 46.1 µM), most hits filed as cytotoxic; hit rate 1.4% among 400,000; note: % is set by controls: 0 for no effect and ±100 for the full control effect; nearly all actives have a fitted effect of over 60% in size
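KB-3-1 cells, DMEM (no phenol red) + 10% FBS; compound by pin transfer, 72 h, 37 °C. Readout: CellTiter-Glo luminescence after 10 min. Data normalized, curve-fitted.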
12-LOX inh – ALOX12 (human) lipoxygenase inhibition. P18054. purified 12hLO, xylenol orange hydroperoxide absorbance. Potency, µM (top dose mostly 108 µM), without a hit: top-dose activity change, negative = inhibition, most hits filed as inhibitors. hit rate 1.1% among 580,000. AID 1671190; note: % is set by controls: 0 for no effect and ±100 for the full control effect
Target sequence (P18054 whole entry, looked up): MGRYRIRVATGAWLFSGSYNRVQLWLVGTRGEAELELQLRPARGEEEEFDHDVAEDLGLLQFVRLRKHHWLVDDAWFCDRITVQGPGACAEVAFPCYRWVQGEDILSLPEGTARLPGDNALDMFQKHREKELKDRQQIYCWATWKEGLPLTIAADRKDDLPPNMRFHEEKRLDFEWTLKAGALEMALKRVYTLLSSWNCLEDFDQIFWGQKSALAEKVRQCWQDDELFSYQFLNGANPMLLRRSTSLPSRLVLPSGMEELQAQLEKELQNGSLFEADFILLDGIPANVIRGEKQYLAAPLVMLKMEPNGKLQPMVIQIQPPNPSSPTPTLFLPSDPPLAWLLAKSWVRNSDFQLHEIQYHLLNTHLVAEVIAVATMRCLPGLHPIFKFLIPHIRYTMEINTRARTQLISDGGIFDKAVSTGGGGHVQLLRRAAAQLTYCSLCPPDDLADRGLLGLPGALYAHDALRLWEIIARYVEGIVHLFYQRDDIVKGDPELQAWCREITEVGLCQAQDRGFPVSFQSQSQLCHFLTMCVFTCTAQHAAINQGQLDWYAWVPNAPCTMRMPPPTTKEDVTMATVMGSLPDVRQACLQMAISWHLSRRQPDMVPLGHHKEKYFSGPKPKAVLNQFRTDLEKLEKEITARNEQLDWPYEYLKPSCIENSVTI
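Purified human 12hLO at 150 nM in 25 mM Hepes, 0.01% Triton X-100, pH 7.0, preincubated 15 min at room temperature with compound. Reaction started with 40 uM arachidonic acid, 30 min at room temperature. Hydroperoxide measured by Fe-xylenol orange, 573/405 nm absorbance ratio.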
KB-V1 MDR tox – KB-V1 MDR subline cytotoxicity; hit rate 3.4% among 400,000; KB-V1 MDR cells viability, CellTiter-Glo, 72 h; Potency, µM (top dose mostly 46.1 µM), actives largely listed as cytotoxic; note: % is set by controls: 0 for no effect and ±100 for the full control effect; nearly all actives have a fitted effect of over 60% in size
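Drug-selected KB-V1 cells, grown in DMEM lacking phenol red with 10% FBS, receive compound titrations; after three days at 37 degrees C, surviving cell ATP is quantified by CellTiter-Glo luminescence and responses normalized and curve-fitted.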
PINK1 modulator – modulators of PINK1 expression; PINK1 immunofluorescence, high-content cytometry, 24 h; Potency, µM (series often up to 76.6 µM), for inactives: at the top dose activation (PINK1 increase), hits mostly activators; hit rate 0.2% among 410,000; AID 624263; active = well fitted activation curve with a large enough effect; inconclusive = small, poorly fitted or top-dose-only effect; cell line not stated here; note: % of control where 0% means no effect; nearly all actives have a fitted effect of over 65% in size
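Compound titrations (5 concentrations, 24 h) on a stable cell line; DMSO and CCCP controls. Endpoint: fixed-cell PINK1 immunofluorescence with mitochondrial, cell and nuclear markers, scanned by microplate cytometer.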
* hit, by the source's call; i = inactive; ? = inconclusive; . = not tested or not shown; ! = not confirmed by another sample; [ ] = dose if it differs, or a comment. Unless noted, calls come from the whole dose curve; as a rule, active = well fitted curve in the direction sought with a large enough effect; inconclusive = small, poorly fitted or top-dose-only effect, or another doubt; inactive = no such curve, though single readings can be large; an effect the other way counts as inactive or inconclusive. Potency is the fitted concentration of half-maximal effect.

SMILES	MCF10A rerep	SW480 rerep	KB-3-1 cytotox	12-LOX inh	KB-V1 MDR tox	PINK1 modulator
Cc1ccc(C)c(N2CCN(CCCNC(=O)c3ccc4nc(N5CCC(C)CC5)sc4c3)CC2)c1	.	.	21µM*	?	?	0%
O=C(Nc1ccc(CN2CCOCC2)cc1)c1ccc(F)cc1	1%	-24%	i	58%	i	9%
Clc1ccc(-c2nc(-c3ccc(Br)o3)no2)c(Cl)c1	.	.	.	-16%	.	.
CC(C)(C)c1ncc(-c2ccccc2)[nH]1	.	.	.	4%[12.5 µM]	.	.
Cc1ccsc1CN(C)C(=O)C1CCCN(C2CCN(C(=O)C3CC3)CC2)C1 (stereo unspecified)	.	.	.	17%	.	.
O=C(Nc1ccc(C(=O)OC[C@@H]2CCCN3CCCC[C@H]23)cc1)c1cccc(Br)c1	23µM*	-5%	i	-9%	i	13%
O=C(NC(=S)Nc1nc2c(s1)CCCC2)c1ccc(C(=O)c2ccccc2)cc1	1%	1%	23µM*	?	4.1µM*	0%
O=C(Nc1ccccc1F)c1ccc(CN2CCc3ccccc3C2)cc1	?	?	9.2µM*	-8%	21µM*	4%
COc1ccc(/C=N/N(C)C2=NS(=O)(=O)c3ccccc32)cc1	4%	0%	i	0%	i	13%
CC(C)CC(=O)C(C#N)C(=O)Nc1ccccc1Cl (stereo unspecified)	.	.	.	5%	.	.
N#C/C(=C(/O)COc1ccc(Cl)cc1)c1nc2ccccc2s1	16µM*	0%	?	-7%	13µM*	?
Cn1nc(C(=O)N(Cc2ccc3c(c2)OCO3)C2CCCC2)c2ccccc2c1=O	.	.	.	20%	.	.
O=C(CN1CCN(S(=O)(=O)c2ccc(Cl)cc2)CC1)Nc1ccc2c(c1)CCC2	22%	5%	?	-12%	i	-3%
COc1cccc(CNc2ccc(N3CCC(C)CC3)cc2)c1OC	8%	8%	21µM*	?	21µM*	?
COCC(=O)N1CCN(S(=O)(=O)c2ccccc2)C[C@@H]1C(=O)N[C@@H](Cc1ccc(OC)cc1)C(=O)OC	.	.	.	9%	.	.
CCOc1ccccc1NS(=O)(=O)c1ccc(-c2cnc(C3CC3)o2)cc1	?	?	0.29µM*	-5%	?	0%
Cc1cccc(NC(=S)NC2CCCC2)n1	7%	-24%	i	45µM*	i	2%
Cc1cc(N2CCCC(C(=O)Nc3ccc4c(c3)CCC4)C2)n2ncnc2n1 (stereo unspecified)	4%	2%	?	-8%	4.6µM*	3%[38.3 µM]
NC(=O)c1ccccc1NC(=O)/C=C/c1c(Cl)cccc1Cl	?	?	i	0%	4.1µM*	7%[38.3 µM]
N#Cc1c(-c2ccccc2F)cc(C2CC2)nc1SCC(=O)c1cccs1	?	10µM*	i	-16%	?	2%
O=C(CSc1nc(-c2ccccc2)nn1C(=O)c1ccccc1)Nc1cccc([N+](=O)[O-])c1	5%	-8%	?	1%	21µM*	-2%
C=CCOc1ccc(/C=C(\C(=O)c2ccc(OCC)cc2)c2nc3ccccc3s2)cc1	.	.	.	-14%	.	.
O=C(Oc1cccc2cccnc12)c1ccc2c(c1)OCCO2	3.3µM*	10µM*	i	-13%	?	0%
COc1ccc(N(CC(=O)Nc2cc(Cl)ccc2C)S(=O)(=O)c2c(C)n[nH]c2C)cc1	-4%	-1%	9.2µM*	-25%	i	4%
COc1ccc(N/C=C/C(=O)c2ccccc2)cc1	2%	0%	i	11%	i	2%
SMILES	MCF10A rerep	SW480 rerep	KB-3-1 cytotox	12-LOX inh	KB-V1 MDR tox	PINK1 modulator
Cc1oc2c(c1C(=O)N1CCN(C3CCCC3)CC1)CN(Cc1cccc(F)c1)CC2	.	.	.	8.9µM*	.	.
Cc1ccc(-c2nnc(SCC(=O)c3ccc4c(c3)NC(=O)CO4)o2)cc1C	.	.	.	9%	.	.
C[S+](C)/N=C(\[O-])c1cccc(F)c1	.	.	.	40%	.	.
COc1ccccc1C=NNC(=O)NN=Cc1ccccc1OC	-13%	1%	i	-20%	i	10%
CCOC(=O)c1c(NC(=O)COc2ncnc3sccc23)sc2c1CCC2	25%	-1%	i	?	3.3µM*	12%[38.3 µM]
CC1CCCN(c2ccc3nc4ccccc4c(=O)n3n2)C1 (stereo unspecified)	-2%	-2%	?	-18%	7.3µM*	3%
CCCCn1c(=O)[nH]c(=O)c2c1nc(-c1ccc(OCCC)c(OCC)c1)n2CCOC	23µM*	6%	i	11%	i	7%
CN1CCN(C(=O)C(C)(C)Oc2nn(CC3CC3)c3ccc(CN4CCCC4)cc23)CC1	.	.	.	41%[176 µM]	.	.
OC(CNCC1CCCO1)Cn1c2ccc(Cl)cc2c2cc(Cl)ccc21 (stereo unspecified)	?	19%	?	?	?	-3%
COC(=O)c1c(NC(=O)c2ccc(N(C)S(=O)(=O)c3ccc(C)cc3)cc2)sc2c1CCCC2	5.8µM*	?	i	0%	i	6%
CC(c1cccs1)N(C)Cc1cccnc1 (stereo unspecified)	.	.	.	1%[176 µM]	.	.
Cc1cc(C)c2nc(NC(=O)CCCn3c(=O)oc4ccccc43)sc2c1	.	.	.	-36%	.	.
O=C(COC(=O)Cc1ccc(F)cc1)NCc1ccco1	3%	12µM*	i	-3%	i	0%
Cn1c(=O)n(CCc2ccccc2)c(=O)c2c1nc1n2CCCN1CCc1ccccc1	21µM*	?	i	0%	23µM*	-4%
CCCCn1cnc2c1c(=O)n(CC(=O)Nc1cc(F)ccc1C)c(=O)n2CCCC	.	.	.	2%	.	.
COc1ccc(OC)c(/C(O)=C/C(=O)C(=O)Nc2ccccc2OC)c1	6%	-15%	i	7%	9.2µM*	-2%
CN(C)CCC(=O)N1Cc2ccccc2CC2(CCCCN2Cc2cccnc2)C1 (stereo unspecified)	.	.	.	6%[6.33 µM]	.	.
COc1ccc2c(C)c(CCC(=O)NCc3ccc(S(N)(=O)=O)cc3)c(=O)oc2c1C	.	.	.	4%	.	.
